Several values for one entry are separate records, joined by “and”; a condition that tells them apart may be missing. Identical values can stand only once. Inconclusive results are not listed. Activity calls are given as the source filed them.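 The calls were made as follows, unless noted: active = mean z-score across replicates of 1.96 or higher in either the MELAS or the Rieske mutant cell line; inactive = the rest.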
Experiments:
[1] = modulation of C. elegans fzo-1 (AID 1259413; call rule not given here;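 also: fzo-1 mutant C. elegans worms in liquid wells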); details: C. elegans fzo-1 modulator screen, mean read-out; stronger effect = higher value
[2] = EMT-state selective cytotoxicity in co-culture – imaging, PC-3E GFP, TEM4-18 mCherry, primary screen (AID 1345086;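 active = compounds killing one labelled cell type while sparing the other, by normalised counts and ratio limits, not self-fluorescent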;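 as to all read-outs here: cells exposed to compound for 72 h before imaging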;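 as to red/green cell ratio (normalised): normalised mesenchymal count divided by normalised epithelial count so high means epithelial killing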); details: PC-3E GFP / TEM4-18 mCherry co-culture, imaging cell counts, at 1 µM; for red/green cell ratio (normalised): actives lie on both sides, counts scaled to control wells, 1 = unselective
[3] = viability loss in pontine glioma line – cell-based, SU-DIPG-XIII, MIPE4.0, CellTiter-Glo, qHTS, dose response (AID 1347061; cut-off not given, nearly all actives have AC50 up to about 37 µM;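 also: cells exposed to compound for 48 hours before readout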); details: CellTiter-Glo ATP luminescence
[4] = viability loss in pontine glioma line – cell-based, JHH-DIPG-1, MIPE4.0, CellTiter-Glo, qHTS, dose response (AID 1347062; cut-off not given, nearly all actives have AC50 up to about 27 µM;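 as to AC50: cells exposed to compound for two days before readout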); details: JHH-DIPG-1 viability, CellTiter-Glo ATP luminescence
[5] = viability loss in pontine glioma line – cell-based, SU-DIPG-IV, MIPE4.0, CellTiter-Glo, qHTS, dose response (AID 1347063; cut-off not given, nearly all actives have AC50 up to about 30 µM;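 also: compound exposure lasted 48 hours before the viability readout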); details: CellTiter-Glo ATP luminescence
[6] = growth inhibition of DIPG cells – cell-based, MIPE4.0 library, CellTiter-Glo luminescence, qHTS (AID 1347066; cut-off not given, nearly all actives have AC50 up to about 30 µM;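 also: cells exposed to compound for 48 hours before readout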); details: SU-DIPG-VI viability, CellTiter-Glo ATP luminescence
[7] = growth inhibition of DIPG cells – cell-based, MIPE5.0 library, qHTS (AID 1347068; cut-off not given, nearly all actives have IC50 up to about 30 µM); details: SU-DIPG-XXV viability
[8] = viability loss with induced miR-34 in A549 – imaging, A549 dox-inducible miR-34, nuclei and caspase counts, primary screen (AID 1347080;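 active = compounds whose cell count with miR-34 switched on is under 0.7 times the count with it off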); details: A549 miR-34 inducible, Hoechst nuclei count, 48 h
[9] = MELAS cybrid and Rieske KO viability enhancers – cell-based, MELAS cybrids, Rieske KO mouse fibroblasts, CellTiter-Glo, primary screen (AID 1508586); details: low glucose;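 also: z relative to plate mean and SD of compound and empty wells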
[10] = viability loss in pontine glioma line – cell-based, SU-DIPG-XVII, MIPE5.0, CellTiter-Glo, qHTS, dose response (AID 1347060; cut-off not given, nearly all actives have AC50 up to about 26 µM); details: CellTiter-Glo ATP luminescence
[11] = viability loss in pontine glioma line – cell-based, SU-DIPG-XXV, MIPE5.0, CellTiter-Glo, qHTS, dose response (AID 1347065; cut-off not given, nearly all actives have AC50 up to about 26 µM;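 also: cells exposed to compound for 48 hours before ATP readout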); details: CellTiter-Glo ATP luminescence
[12] = JHH-DIPG-1 glioma cell viability, MIPE5.0 library, CellTiter-Glo luminescence, qHTS (AID 1347067; cut-off not given, nearly all actives have AC50 up to about 26 µM;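 also: cells exposed to compound for 48 hours before readout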); details: JHH-DIPG-1 glioma viability, CellTiter-Glo ATP luminescence
[13] = viability loss in pontine glioma line – cell-based, SU-DIPG-XIII, MIPE5.0, CellTiter-Glo, qHTS, dose response (AID 1347064; cut-off not given, nearly all actives have AC50 up to about 23 µM); details: CellTiter-Glo ATP luminescence
[14] = measured here: epithelial PC-3E GFP cell survival
[15] = measured here: mesenchymal TEM4-18 mCherry cell survival
[16] = stronger effect = lower value, cell number ratio, induced over uninduced
[17] = measured here: relative caspase fold change +Dox/-Dox
[18] = measured here: total cells with miR-34 induction, stronger effect = lower value
[19] = measured here: total cells without miR-34 induction
[20] = MELAS cybrid survival, CellTiter-Glo 48 h, stronger effect = higher value
[21] = Rieske KO mouse fibroblast survival, CellTiter-Glo 72 h

CC(=O)Oc1ccccc1C(=O)Nc1ncc([N+](=O)[O-])s1
mean signal [1]: 256 (inactive)
red/green cell ratio (normalised) [2]: 0.75 (inactive)
normalised cell number [2, 14]: 1.31
normalised cell number [2, 15]: 0.98
AC50 [3]: 27 µM (active)
AC50 [4]: 38.2 µM (active)
AC50 [5]: 34 µM (active)
AC50 [6]: 9.59 µM (active)
outcome [7]: inactive
fold change [8, 16]: 1.08 (inactive) and 0.866 (inactive)
fold change [8, 17]: 1.12 and 1.29
cell count [8, 18]: 2500 and 6120
cell count [8, 19]: 2310 and 7070
z-score [9, 20]: -0.496 (inactive) and -0.13 (inactive)
z-score [9, 21]: -2.39 and 0.602

CN1CCC(=C2c3ccccc3CCc3sccc32)CC1
mean signal [1]: 277 (inactive)
red/green cell ratio (normalised) [2]: 0.85 (inactive)
normalised cell number [2, 14]: 1.11
normalised cell number [2, 15]: 0.94
outcome [10]: inactive
AC50 [3]: 16.6 µM (active)
outcome [11]: inactive
outcome [6]: inactive
outcome [12]: inactive
outcome [7]: inactive
z-score [9, 20]: -0.441 (inactive) and -0.79 (inactive)
z-score [9, 21]: -0.11 and 0.709

CN1CCN(CCCN2c3ccccc3Sc3ccc(Cl)cc32)CC1
mean signal [1]: 253 (inactive)
red/green cell ratio (normalised) [2]: 1.2 (inactive)
normalised cell number [2, 14]: 0.97
normalised cell number [2, 15]: 1.16
AC50 [3]: 0.0105 µM (active)
AC50 [4]: 7.43 µM (active)
AC50 [5]: 10.5 µM (active)
AC50 [6]: 16.6 µM (active)
z-score [9, 20]: -0.995 (inactive)
z-score [9, 21]: -0.206

Cc1nc2n(c(=O)c1CCN1CCC(c3noc4cc(F)ccc34)CC1)CCCC2
mean signal [1]: 241 (inactive)
red/green cell ratio (normalised) [2]: 0.98 (inactive)
normalised cell number [2, 14]: 1.02
normalised cell number [2, 15]: 1
outcome [3]: inactive
outcome [5]: inactive
outcome [6]: inactive
z-score [9, 20]: 1.35 (inactive) and -1.13 (inactive) and -0.64 (inactive)
z-score [9, 21]: 0.0817 and 0.437 and -0.833

O=C(O)CCNC(=O)c1ccc(N=Nc2ccc(O)c(C(=O)O)c2)cc1
mean signal [1]: 240 (inactive)
red/green cell ratio (normalised) [2]: 1.02 (inactive)
normalised cell number [2, 14]: 1.19
normalised cell number [2, 15]: 1.21
outcome [10]: inactive
outcome [3]: inactive
outcome [4]: inactive
outcome [13]: inactive
outcome [11]: inactive
outcome [6]: inactive
outcome [12]: inactive
outcome [7]: inactive
fold change [8, 16]: 0.971 (inactive) and 0.94 (inactive) and 0.899 (inactive)
fold change [8, 17]: 0.807 and 0.806 and 1.14
cell count [8, 18]: 9210 and 7860 and 9290
cell count [8, 19]: 9490 and 8360 and 10300
z-score [9, 20]: -1.26 (inactive)
z-score [9, 21]: -1.16

CN(C/C=C/C#CC(C)(C)C)Cc1cccc2ccccc12
mean signal [1]: 221 (inactive)
red/green cell ratio (normalised) [2]: 1.03 (inactive)
normalised cell number [2, 14]: 1.32
normalised cell number [2, 15]: 1.37
outcome [3]: inactive
outcome [4]: inactive
fold change [8, 16]: 0.935 (inactive) and 0.938 (inactive)
fold change [8, 17]: 4.07 and 1.16
cell count [8, 18]: 11600 and 9190
cell count [8, 19]: 12400 and 9800
z-score [9, 20]: 0.287 (inactive) and -0.488 (inactive)
z-score [9, 21]: -0.0957 and -0.937

Source: PubChem BioAssay
